# This is a sample that favours compounds with a hit; in the whole collection about 2.3% have one here.
# SENP6 block: SENP6 protease inhibition. 330,000 tested, 1.8% active. Q9GZR1. AID 2599. Recombinant SENP6 catalytic domain, aminoluciferin luminescence. inhibition, % at 10 µM;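 active = inhibition above about 50% at the single tested dose, limit read from the data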
# LGR2 inh: inhibitors of bursicon-induced Drosophila LGR2 receptor cAMP signaling; inhibition, % at 9.99 µM; HEK293 LGR2, CRE-luciferase, bursicon-stimulated, 4 h; 380,000 tested, 0.35% active;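 active = drop in luminescence signal, shown as inhibition above about 50% in the replicate tests, limit read from the data, passing the limit was not always enough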;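 note: agonist challenge used bursicon conditioned medium at about half maximal strength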
# SENP8 block-1: inhibitors of human SENP8 protease; inhibition, % at 10 µM; purified SENP8, Z-RLRGG-aminoluciferin cleavage, luminescence; Q96LD8; 330,000 tested, 1.2% active; in the data active = inhibition above about 50%
# Target sequence (Q96LD8 whole entry, looked up): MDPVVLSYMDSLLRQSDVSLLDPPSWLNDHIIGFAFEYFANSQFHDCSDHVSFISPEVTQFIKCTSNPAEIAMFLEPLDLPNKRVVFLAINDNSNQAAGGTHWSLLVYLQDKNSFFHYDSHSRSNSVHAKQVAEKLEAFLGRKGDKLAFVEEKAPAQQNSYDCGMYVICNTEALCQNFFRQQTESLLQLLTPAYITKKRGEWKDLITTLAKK
# SENP8 block-2: inhibitors of human SENP8 protease; Q96LD8; recombinant SENP8, Nedd8 substrate fluorescence; inhibition, % at 20 µM; 360,000 tested, 0.64% active; AID 602440; in the data active = inhibition mostly above about 40%, no sharp cut-off; inactive = mostly below about 27%
# SENP7 block: inhibitors of human SENP7 protease. Q9BQF6. recombinant SENP7, Z-RLRGG-aminoluciferin luminescence, 40 min. inhibition, % at 5 µM. 330,000 tested, 1.5% active;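 active = inhibition above about 50% at the single test dose, limit read from the data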
# Target sequence (Q9BQF6 706-1050 limits assumed): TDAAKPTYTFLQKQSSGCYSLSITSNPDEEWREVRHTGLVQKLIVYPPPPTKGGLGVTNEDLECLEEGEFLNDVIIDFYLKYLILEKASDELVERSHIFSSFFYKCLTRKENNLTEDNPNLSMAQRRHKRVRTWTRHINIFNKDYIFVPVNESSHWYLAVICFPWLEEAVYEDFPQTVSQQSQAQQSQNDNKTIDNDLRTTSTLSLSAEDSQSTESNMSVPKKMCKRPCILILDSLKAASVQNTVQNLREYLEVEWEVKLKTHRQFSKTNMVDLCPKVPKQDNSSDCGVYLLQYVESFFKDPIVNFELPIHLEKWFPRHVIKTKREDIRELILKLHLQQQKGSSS
# HSP90 refold inh: HSP90 refolding inhibition in rabbit reticulocyte lysate. AID 1789. inhibition, % at 5.6 µM. luciferase refolding luminescence, 3 h. 290,000 tested, 0.91% active;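 active = inhibition above the screen-wide mean plus 3 SD, computed separately per campaign, cut at about 16% in these data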;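 note: inhibitors lower the luminescence because luciferase stays unfolded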
# SENP8 conf: human SENP8 inhibition, confirmed. shares compounds with SENP7 block. Recombinant SENP8, Z-RLRGG-aminoluciferin luminescence, 60 min. inhibition, % at 12.5 µM. 6,200 tested, 40% active. AID 488912;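 active = mean inhibition across replicates above about 50%, limit read from the data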
# SENP6 conf: confirmation of human SENP6 protease inhibitors; recombinant SENP6, Z-RLRGG-aminoluciferin luminescence; 6,200 tested, 58% active; shares compounds with SENP7 block; AID 488915; inhibition, % at 12.5 µM
# SENP7 conf: human SENP7 inhibition, confirmed; shares compounds with SENP7 block; recombinant SENP7, Z-RLRGG-aminoluciferin luminescence, 40 min; inhibition, % at 12.5 µM; 6,200 tested, 69% active
# Casp3 SENP sel: inhibits human caspase-3 in SENP selectivity test; shares compounds with SENP7 block; inhibition, % at 12.5 µM; AID 488918; purified caspase-3, Z-DEVD-aminoluciferin luminescence, 60 min; 6,200 tested, 60% active;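 active = mean inhibition above about 50%, limit read from the data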
# SENP luc ctr: counter-screen for SENP inhibitors: luminescence interference. shares compounds with SENP7 block. Pre-incubated SENP8/Z-RLRGG-aminoluciferin, luciferase luminescence interference. inhibition, % at 12.5 µM. 6,200 tested, 39% active;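 active = mean inhibition above about 50% when retested at one dose, limit read from the data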
# A number is an active result; n = inactive; u = inconclusive; x = no result given.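 Rule for the calls, unless noted: active = mean inhibition above about 50% in the one-dose retest (limit read from the data); inactive = the rest.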
SMILES,SENP6 block,LGR2 inh,SENP8 block-1,SENP8 block-2,SENP7 block,HSP90 refold inh,SENP8 conf,SENP6 conf,SENP7 conf,Casp3 SENP sel,SENP luc ctr
COc1ccc(C(=O)Nc2ccccc2C(=O)Nc2cc(C)ccn2)cc1,64,n,58,n,n,n,n,n,n,n,n
Cc1cc2ncc(-c3ccccc3)nc2cc1C,95,n,95,n,97,n,97,99,102,96,92
CCCCOC(=O)c1ccc(OC(=O)c2cccnc2)cc1,n,x,n,n,n,n,x,x,x,x,x
CCC(=O)N(CC)Cc1cc(=O)[nH]c2ccccc12,n,n,n,n,n,n,x,x,x,x,x
CCS(=O)(=O)N(C)C[C@@H]1N[C@H](CO)[C@@H]1c1ccc(C#CC2CCCC2)cc1,x,n,x,x,x,x,x,x,x,x,x
CC(C)[C@H](NS(=O)(=O)c1ccccc1)C(=O)OCC(=O)NC(=O)c1cccn1C,60,x,n,n,n,n,n,n,68,61,n
CCOC(=O)c1sc(NC(=O)c2sccc2C)cc1C,99,x,97,n,100,n,100,101,104,99,97
N#C/C(=C\c1ccc(N2CCCCC2)c([N+](=O)[O-])c1)c1nn(-c2ccccc2)c(N)c1C#N,n,n,n,n,n,n,x,x,x,x,x
Cc1cc(C)c(C#N)c(SCc2nnc(-c3ccccc3[N+](=O)[O-])o2)n1,n,n,n,n,n,n,x,x,x,x,x
Cc1occc1C(=O)Nc1cccc2ccccc12,96,x,91,n,95,n,n,96,102,91,94
O=C(NC(=S)Nc1ccccc1[N+](=O)[O-])c1ccccc1,n,n,n,n,n,n,x,x,x,x,x
O=C(Nc1ccccc1Cl)C(=O)c1cn(CC(=O)N2CCOCC2)c2ccccc12,n,n,n,n,74.2,n,n,n,n,n,n
COc1ccc(-c2nnn(-c3cc(Cl)cc(Cl)c3)c2N)cc1,n,n,n,n,n,n,x,x,x,x,x
O=C(C[C@H]1CC[C@@H](NC(=O)c2cccc(F)c2)[C@@H](CO)O1)NCCN1CCCC1,x,n,x,x,x,x,x,x,x,x,x
C/C(=N\NC(=O)c1ccccc1O)c1c(O)cc(C)oc1=O,81,n,62,n,69,n,n,n,n,n,n
CCC(=O)Nc1c(C#N)c2nc3ccccc3nc2n1C1CCCCC1,n,x,n,n,n,n,x,x,x,x,x
COc1ccc2c3c(n(C)c2c1)[C@H](CO)N(C)CC31CCN(C(=O)Nc2c(C)noc2C)CC1,x,n,x,x,x,x,x,x,x,x,x
O=C(N[C@@H]1CC[C@H](CCNS(=O)(=O)c2ccccc2)O[C@H]1CO)c1cccnc1,x,n,x,x,x,x,x,x,x,x,x
CCOc1cc(/C=N/Nc2ccc(C(=O)O)cc2)ccc1OC(=O)c1ccccc1C,n,n,n,n,n,n,x,x,x,x,x
N/C(=N\OC(=O)c1ccccc1Cl)c1cccnc1,65,x,n,n,57,n,56,54,82,79,64
CC(c1ccccc1)N1C(=O)c2ccc(C(=O)Nc3ccccc3C(=O)O)cc2C1=O (stereo not drawn),70,n,68,n,n,n,76,71,85,n,77
CCCc1nn(C)c(C(=O)Nc2ccc3ccccc3c2)c1Cl,52,n,n,n,n,n,n,n,n,n,n
Cc1ccnc(NC(=O)c2ccc3c(c2)NC(=O)C(C)S3)c1 (stereo not drawn),55,n,n,n,n,x,n,n,n,n,n
COc1cccc(-c2ccc3c(c2)[C@H]2[C@H](CCN2C(=O)CN2CCOCC2)[C@H](CO)N3)c1,x,n,x,x,x,x,x,x,x,x,x
O=c1oc2ccccc2cc1-c1nc2ccccc2o1,90,n,72,n,85,n,54,86,98,94,n
SMILES,SENP6 block,LGR2 inh,SENP8 block-1,SENP8 block-2,SENP7 block,HSP90 refold inh,SENP8 conf,SENP6 conf,SENP7 conf,Casp3 SENP sel,SENP luc ctr
O=C1c2ccccc2C(=O)C1c1ccncc1,80,x,64,41,58,n,76,71,92,91,79
c1ccc(COc2ccc3nocc3c2)cc1,93,n,90,n,90,x,86,90,100,91,84
COCC#Cc1ccc2c(c1)O[C@@H](CN(C)C(=O)CN(C)C)[C@H](C)CN([C@H](C)CO)S2(=O)=O,x,n,x,x,x,x,x,x,x,x,x
O=C(NNC(=O)c1cnccn1)c1cccc([N+](=O)[O-])c1,n,x,n,n,n,n,x,x,x,x,x
Cc1ccsc1C=C1C(=O)c2ccccc2C1=O,n,x,n,n,69,n,74,66,79,69,n
O=C(CCCN1C(=O)/C(=C/c2ccccc2Cl)SC1=S)N1CCOCC1,80,n,86,n,88,n,n,55,64,63,n
O=C(C[C@H]1CC[C@H](NC(=O)c2ccncc2)[C@@H](CO)O1)NCC1CCCCC1,x,n,x,x,x,x,x,x,x,x,x
CC(=O)c1ccc(Nc2ccc([N+](=O)[O-])c3nonc23)cc1,n,x,n,n,n,n,x,x,x,x,x
Cc1ccccc1OCC(O)Cn1c(=N)n(Cc2ccccc2)c2ccccc21 (stereo not drawn),n,u,n,n,51,n,n,n,n,n,n
Cc1ccc2nc(-c3cccnc3)oc2c1,n,x,n,n,n,n,x,x,x,x,x
O=C(Nc1ccccc1)c1ccc2ccccc2n1,73,n,65,n,73,n,n,70,89,65,n
CC=Cc1ccc2n(c1=O)C[C@H]1[C@H](CO)[C@@H](C(=O)N3CCC(Cc4ccccc4)CC3)N(C)[C@@H]21 (mixture of isomers),x,n,x,x,x,x,x,x,x,x,x
C/C=C/c1cccc(-c2nc(C(=O)NCc3ccccc3)cc3c2[C@@H](CCO)N([S@](=O)C(C)(C)C)C3)c1,x,n,x,x,x,x,x,x,x,x,x
O=C(Nc1cccnc1)c1cc2c(ccc3ccccc32)o1,67,x,61,n,82,n,n,56,56,62,n
CCOC(=O)C1CCN(C2=C(NS(=O)(=O)c3ccc(Br)cc3)C(=O)c3ccccc3C2=O)CC1,53,n,n,50,n,n,n,n,n,n,n
CN(C)Cc1cn(CC[C@@H]2CC[C@H](NS(=O)(=O)c3ccccc3)[C@@H](CO)O2)nn1,x,n,x,x,x,x,x,x,x,x,x
CN(C)CCCN(C(=O)COc1ccccc1)c1nc2ccc(F)cc2s1,n,n,n,n,n,n,x,x,x,x,x

# Assay outcomes (PubChem BioAssay)
